# From PubChem
# This excerpt belongs to a sample that is enriched for hits.
# VACV Venus inh: vaccinia inhibition (Venus reporter) | 330,000 tested, 0.46% active | Potency, µM (titrated, usually from 36.5 µM), for the others: top-dose activity change, negative = inhibition, usual class: inhibitors | Vaccinia virus Venus reporter expression, fluorescence | AID 720580; calls by dose curve; tested in A549 cells; also: potency is read from the fitted curve at half-maximal effect; % is scaled to controls: 0 for no effect and ±100 for the full control effect; nearly all actives have a fitted effect of over 30% in size
# Lassa entry inh: inhibitors of Lassa virus binding or cell entry; Lassa virus pseudotype entry inhibition, cell reporter; Potency, µM (titrated, usually from 37.9 µM), for inactives: at the highest dose activity change, negative = inhibition, most hits filed as inhibitors; 300,000 tested, 1.2% active; AID 540256; calls by dose curve; tested in HEK293 cells; also: potency is read from the fitted curve at half-maximal effect; % is scaled to controls: 0 for no effect and ±100 for the full control effect; nearly all actives have a fitted effect of over 50% in size
# Cycloheximide cs: affects cycloheximide protein synthesis inhibition readout, counter-screen | cell reporter, cycloheximide protein synthesis inhibition counterscreen | max response, % | 300,000 tested, 12% active; in the data active = max response mostly above about 13%, no sharp cut-off; inactive = mostly below about 14%; also: read at 38.3 µM for the half of the compounds with a filed dose; 0% is about no effect
# MARV entry inh: inhibitors of Marburg virus binding or cell entry; 300,000 tested, 1.8% active; Marburg virus pseudotyped entry inhibition, cell reporter; Potency, µM (highest dose often 37.8 µM), for inactives: top-dose activity change, negative = inhibition, hits mostly inhibitors; calls by dose curve; tested in HEK293 cells; also: potency is read from the fitted curve at half-maximal effect; % is scaled to controls: 0 for no effect and ±100 for the full control effect
# Shiga inhibitor: Shiga toxin inhibition. 290,000 tested, 9.2% active. inhibition, % at 38.7 µM. Vero cells, Shiga toxin protein synthesis inhibition reporter; in the data active = inhibition mostly above about 28%, no sharp cut-off; inactive = mostly below about 43%; also: 0% is about no effect
# Vaccinia mCherry: inhibitors of vaccinia virus infection (mCherry reporter signal); Vaccinia virus mCherry reporter infection, fluorescence; Potency, µM (series often up to 36.5 µM), without a hit: at the top dose activity change, negative = inhibition, most hits filed as inhibitors; 310,000 tested, 0.63% active; calls by dose curve; tested in A549 cells; also: potency is read from the fitted curve at half-maximal effect; % is scaled to controls: 0 for no effect and ±100 for the full control effect; nearly all actives have a fitted effect of over 35% in size
# * marks the source's active call; other numbers are inactive results; i = inactive; ? = inconclusive; / = no result given; ! = not confirmed by another sample; [ ] = remark or other dose.
SMILES,VACV Venus inh,Lassa entry inh,Cycloheximide cs,MARV entry inh,Shiga inhibitor,Vaccinia mCherry
Cc1[nH]c2ccccc2c1/C=C/c1cc[n+](C)cc1,27%,?,-1,-8%,-13,-22%
O=C(N/N=C/c1cccs1)c1ccc2ncccc2c1,3%,-14%[46.1 µM],18,-7%[46.1 µM],46*,-3%
Cc1cccc(NC(=O)c2ccc3nccnc3c2)n1,-17%,14%[46.1 µM],49*,?,46*,i
CS(=O)(=O)N(CC(=O)NCC1CCCO1)c1cccc(Cl)c1 (configuration not stated),-13%,8%,15*,-3%[46.1 µM],19,-4%
CCN(CCS(=O)(=O)c1ccc(Cl)cc1)C(=O)Nc1ccccc1,-9%,?,5,?,3,-19%
COc1cc(-c2cc(C)c3cccc(OC)c3n2)cc2c1OCCN(C(=O)CCn1nc(C)cc1C)C2,-10%,/,/,/,/,-20%
CC(C)C(NS(C)(=O)=O)c1nnc2n1CCN(Cc1ccnc3ccccc13)CC2 (configuration not stated),-6%,/,/,/,/,-18%
C=CCN(C(=O)C1CSC2(C)CCC(=O)N12)c1nc(-c2ccccc2)cs1 (configuration not stated),?,-14%,/,-13%,/,-24%
Cc1ccc(C)c(NC(=O)c2cc3ccccn3n2)c1,-1%,/,27*,/,99*,-5%
COc1ccc(C2CC(c3ccc(OC)cc3O)=NN2C(=O)c2ccccc2)cc1 (configuration not stated),-3%,?,4,?,-6,-27%
CC(=O)c1ccc(NC(=O)c2c(C)nn(-c3ccccc3)c2Cl)cc1,-2%,1%,-3,?,-8,-5%
C=CCn1c(=NC(=O)c2cc(-c3cccs3)nc3ccccc23)sc2cc(S(N)(=O)=O)ccc21,-24%,-1%,-1,-12%,-7,?
CC1(C)C2CCC1(CS(=O)(=O)N1CCCc3ccccc31)C(=O)C2 (configuration not stated),1%,0%,18*,-9%,22,/
Clc1ccc(OCCCCN2CCCCC2)cc1,2%,-18%[46.1 µM],-1,?,-14,i
CCN(CC)c1ccc(NS(=O)(=O)c2cc3[nH]c(=O)c(=O)[nH]c3cc2C)c(C)c1,6%,-1%[46.1 µM],/,/,/,6%
Cc1ccccc1C(=O)NNC(=O)c1ccc(F)cc1,-15%,2%,20*,17%,62,-18%
Cc1ccc(/C(N)=N/OC(=O)Cc2cccs2)cc1,/,27%,50*,?,143*,/
CCC(Oc1ccccc1)C(=O)Nc1ccccn1 (configuration not stated),-11%,17%,26*,13%,22,-15%
Cc1cc(OCC(=O)Nc2ccncc2)c(C)cc1Br,/,0%,-1,-15%,-4,/
O=C(COc1ccccc1)Nc1nc2c(s1)CCCC2,0%,?,39*,6.3µM*,83*,i
Cc1cc(C)c2c(CN3CCN(C)CC3)cc(=O)oc2c1,/,-3%,-1,?,-16,/
Cc1cccc(C)c1OCc1cc(C(=O)NCc2cn(C)nc2C)no1,-20%,-25%,13*,-6%,8,-13%
CCN1CCC(CNCc2cn(-c3ccc(OC)cc3)nc2-c2ccccc2Cl)C1 (configuration not stated),-20%,?,1,4µM*,1,?
CCOc1ccc2nc(N3CCCC3C(=O)N3CCC(c4nc5ccccc5o4)CC3)nc(C)c2c1 (configuration not stated),-10%,/,/,/,/,-14%
CCCCCC(=O)Nc1ccc2ccccc2c1,-4%,?,50*,4%,61*,i
SMILES,VACV Venus inh,Lassa entry inh,Cycloheximide cs,MARV entry inh,Shiga inhibitor,Vaccinia mCherry
COc1ccccc1-c1ccc(SCc2cccc(C)c2)nn1,-4%,12%,23*,16%,29,0%
O=C(O)c1ccc(NC(=O)c2cc3ccccc3o2)cc1,-2%,14%[46.1 µM],21*,/,47,-14%
C=CCN(c1ccc(C(=O)NCCSc2ccccc2)cc1)S(C)(=O)=O,/,/,33*,/,120*,/
CCOCC(=O)Nc1nc2ccccc2s1,-6%,?,48*,5%,125*,-9%
CCOC(=O)CSc1nc2c([nH]c3ccccc32)c(=O)n1-c1ccc(OCC)cc1,-21%,7%[46.1 µM],/,/,/,-25%
O=C(/C=C\Nc1ccc(S(=O)(=O)Nc2ncccn2)cc1)c1ccccc1,-6%,27%,51*,?,142*,i
O=C(CCCCCn1c(=O)c2sccc2n(Cc2ccc(Cl)cc2)c1=O)NCc1ccc2c(c1)OCO2,-16%,-10%[46.1 µM],/,26%[46.1 µM],/,-1%
O=C(NNc1cccc(Cl)n1)Nc1cccc(Cl)c1,/,13%,-7,4%,-15,/
Cc1cc(Oc2ccc(Cl)cc2)nc(-c2ccccn2)n1,-3%[7.34 µM],?,-1,?,-3,-15%[7.34 µM]
CCCCC(=O)NNC(=S)NC(=O)c1ccc(C)cc1,1%,-10%[46.1 µM],22,5%[46.1 µM],49*,?
O=C(Nc1ccc2nccnc2c1)Nc1ccccc1Cl,-12%,-1%[46.1 µM],32*,?,62*,i
CCc1ccc(C(=O)/C=C/c2ccc([N+](=O)[O-])o2)cc1,-3%,?,13*,?,18,-12%[1.46 µM]
CC(C)(C)c1ccc(C(=O)N2CCC(c3noc(-c4ccc(S(=O)(=O)N5CCCC5)cc4)n3)CC2)cc1,?,0%[46.1 µM],/,-19%[46.1 µM],/,?
O=C(CN(Cc1ccccc1)S(=O)(=O)c1ccccc1)N/N=C/c1ccc2c(c1)OCO2,-26%,7.3µM*,0,?,8,-11%
CC(=O)c1cccc(CN2CCCC(C(=O)c3ccc4c(c3)OCO4)C2)c1 (configuration not stated),-13%,7%[46.1 µM],12,?,-14,-9%
COCCN1CC(CNC(=O)c2cc(COc3ccccc3SC)on2)CC1=O (configuration not stated),-19%,12%,12*,18%,20,-3%
CN(C)CCCNC(=O)C(=O)Nc1cc2c3c(c1)CCC(=O)N3CCC2,/,/,-2,/,-7,/
CCCc1ccc(NC(=O)C2CCCN(c3cnccn3)C2)cc1 (configuration not stated),-1%,5%[46.1 µM],19,?,42,0%
O=C(Nc1ccccc1)c1cc2c(=O)c3ccccc3oc2nc1C(F)(F)F,/,0%,-1,-28%,-3,/
Cc1nc(NC(=O)CSc2ccccc2N)sc1C,0%,?,25*,?,14,i
Cc1ccc(S(=O)(=O)CC(=O)c2ccccc2)cc1,-4%,-13%,21,22%,65,-9%
CN(C)CC[C@H](c1ccc(Cl)cc1)c1ccccn1,/,/,/,5.6µM*!,/,/
Cc1nc2ccccc2nc1CN1CCOc2ccc(C(C)(O)COc3ccccc3)cc2C1 (configuration not stated),-18%,/,/,/,/,-23%
NC(=O)c1ccc(NC(=O)CCCNC(=O)c2ccc(Cl)cc2)cc1,/,/,2,/,-5,/
CCCCc1nn2c(=O)cc(COC(=O)c3ccc(NC(=O)c4ccccc4Cl)cc3)nc2s1,-5%,-1%[46.1 µM],/,/,/,i
O=C(CS(=O)(=O)Cc1ccccc1)N1CCc2ccccc21,/,-6%,33*,-5%,15,/
CCC(=O)Oc1oc(-c2ccccc2)nc1C=Nc1ccc(C)cc1,-3%,-22%,9,3%[46.1 µM],10,i
